# Reference: PubChem BioAssay (Tox21)
# Where “and” joins values, the source holds several entries; their conditions need not be identical. Equal values may be shown once. Some structures have more than one record in an assay (separate samples or runs), and their calls can disagree. Calls of active or inactive are those of the source. Where a call stands in place of a potency, no number is given. Unless noted, calls come from the whole dose curve; as a rule, active = well fitted curve in the direction sought with a large enough effect in the repeat runs; inconclusive = weak or mixed curves; inactive = no such curve, though single readings can be large; an effect the other way counts as inactive or inconclusive.
# Legend:
# [1] = qHTS assay to identify small molecule antagonists of the thyroid receptor (TR) signaling pathway - cell viability counter screen (AID 743064); note: nearly all actives have a fitted effect of over 50% in size; note: potency is the fitted concentration of half-maximal effect
# How it was run: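 Rat GH3 pituitary tumor cells stably expressing two TR response elements driving luciferase were plated, rested 4 h, then dosed with library compounds and T3 (1 nM final). After 23.5 h at 37 °C, CellTiter-Fluor was added for 30 min and fluorescence recorded.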
# [2] = qHTS assay to identify small molecule antagonists of the thyroid receptor (TR) signaling pathway (AID 743065); note: nearly all actives have a fitted effect of over 55% in size; note: potency is the fitted concentration of half-maximal effect
# How it was run: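 GH3.TRE-Luc rat pituitary cells (two TREs driving luciferase) were dosed with compound, then stimulated with 1 nM T3 (final) for 23.5 h at 37 C. ONE-Glo luminescence was the read-out, with CellTiter-Fluor fluorescence as the cytotoxicity counter-screen.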
# [3] = system: thyroid hormone receptor (rat, GH3 cells); assay: qHTS assay to identify small molecule agonists of the thyroid receptor (TR) signaling pathway (AID 743066; calls by dose curve)
# [4] = molecular target: Estrogen receptor (Homo sapiens) (UniProt P03372); assay: qHTS assay to identify small molecule antagonists of the estrogen receptor alpha (ER-alpha) signaling pathway (AID 743069; active = well fitted curve in the direction sought with a large enough effect in the signal ratio in the repeat runs, not every such curve was filed as active; inconclusive = weak or mixed curves, or effect the other way; inactive = no such curve, though single readings can be large or run the other way; the % refers to the signal ratio; note: potency is the fitted concentration of half-maximal effect)
# Sequence of Estrogen receptor (Homo sapiens) (P03372 whole entry, looked up): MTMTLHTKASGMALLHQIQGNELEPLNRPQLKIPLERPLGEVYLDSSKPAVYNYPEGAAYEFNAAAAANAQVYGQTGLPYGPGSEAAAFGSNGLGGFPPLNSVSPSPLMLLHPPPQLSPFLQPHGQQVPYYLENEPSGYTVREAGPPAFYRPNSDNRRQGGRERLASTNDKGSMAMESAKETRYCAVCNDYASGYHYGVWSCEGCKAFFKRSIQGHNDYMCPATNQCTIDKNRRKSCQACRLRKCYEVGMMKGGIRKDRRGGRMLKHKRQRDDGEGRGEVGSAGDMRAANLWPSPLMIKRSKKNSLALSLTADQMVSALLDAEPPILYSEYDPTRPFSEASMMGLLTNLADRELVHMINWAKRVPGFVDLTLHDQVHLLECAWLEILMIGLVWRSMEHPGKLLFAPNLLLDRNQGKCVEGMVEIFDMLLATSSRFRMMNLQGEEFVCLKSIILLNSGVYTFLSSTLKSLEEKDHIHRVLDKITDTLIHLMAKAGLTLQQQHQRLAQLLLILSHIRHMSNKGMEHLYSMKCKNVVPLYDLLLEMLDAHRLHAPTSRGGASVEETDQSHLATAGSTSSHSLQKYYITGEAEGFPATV
# How it was run: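 In this cell-based reporter format, GripTite HEK293 cells harbouring ER-alpha-UAS-bla were grown overnight with 2% charcoal-stripped FBS, dosed with DMSO-dissolved compounds, then challenged with 17beta-estradiol. After 18 hr at 37C, beta-lactamase activity was detected by FRET fluorescence.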
# [5] = qHTS assay to identify small molecule antagonists of the estrogen receptor alpha (ER-alpha) signaling pathway - cell viability counter screen (AID 743074; calls by dose curve; note: nearly all actives have a fitted effect of over 45% in size; note: potency is the fitted concentration of half-maximal effect)
# [6] = molecular target: Estrogen receptor (Homo sapiens) (UniProt P03372); assay: qHTS assay to identify small molecule agonists of the estrogen receptor alpha (ER-alpha) signaling pathway (AID 743075; calls by dose curve; note: potency is the fitted concentration of half-maximal effect)
# [7] = molecular target: Estrogen receptor (Homo sapiens) (UniProt P03372); assay: qHTS assay to identify small molecule agonists of the estrogen receptor alpha (ER-alpha) signaling pathway using the BG1 cell line (AID 743079); conditions: BG1Luc4E2 cells, ERE-luciferase agonist, 22 h; activation: at 70.3 µM (top of the series) unless noted; note: nearly all actives have a fitted effect of over 20% in size; note: potency is the fitted concentration of half-maximal effect
# [8] = qHTS assay to identify small molecule antagonists of the estrogen receptor alpha (ER-alpha) signaling pathway using the BG1 cell line (AID 743080; calls by dose curve;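 note: BG1 cells stimulated with 17beta-estradiol alongside compound; nearly all actives have a fitted effect of over 25% in size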; note: potency is the fitted concentration of half-maximal effect)
# How it was run: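 After 5 days in phenol-red-free 10% charcoal-stripped FBS medium, BG1-Luc-4E2 cells were seeded, left 24 h at 37 C, co-treated with compounds and 17beta-estradiol for 21.5 h, then assayed for viability and luciferase.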
# [9] = qHTS assay to identify small molecule antagonists of the estrogen receptor alpha (ER-alpha) signaling pathway using the BG1 cell line - cell viability counter screen (AID 743081);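 note: compound given together with 17beta-estradiol as the ER stimulus; nearly all actives have a fitted effect of over 45% in size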
# Aromatase (Homo sapiens) = Aromatase (Homo sapiens) (UniProt P11511); assay: qHTS assay to identify aromatase inhibitors (AID 743083); note: nearly all actives have a fitted effect of over 55% in size; note: potency is the fitted concentration of half-maximal effect
# Sequence of Aromatase (Homo sapiens) (P11511 whole entry, looked up): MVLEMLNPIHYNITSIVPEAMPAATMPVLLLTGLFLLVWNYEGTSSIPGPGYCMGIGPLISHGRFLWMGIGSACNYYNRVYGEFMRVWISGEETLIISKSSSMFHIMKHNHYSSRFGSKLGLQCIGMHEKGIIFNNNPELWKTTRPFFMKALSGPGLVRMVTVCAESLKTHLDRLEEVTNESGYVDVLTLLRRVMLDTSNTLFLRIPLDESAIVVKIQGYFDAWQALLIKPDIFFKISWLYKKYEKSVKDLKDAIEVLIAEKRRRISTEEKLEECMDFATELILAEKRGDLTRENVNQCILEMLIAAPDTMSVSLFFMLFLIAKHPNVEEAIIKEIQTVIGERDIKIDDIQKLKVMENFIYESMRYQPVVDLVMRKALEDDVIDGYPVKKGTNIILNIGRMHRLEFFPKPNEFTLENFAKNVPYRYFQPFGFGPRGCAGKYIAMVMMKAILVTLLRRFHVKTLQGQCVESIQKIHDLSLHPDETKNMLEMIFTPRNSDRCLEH
# [10] = qHTS assay to identify aromatase inhibitors - cell viability counter screen (AID 743084);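 note: cells stimulated with testosterone during compound exposure; nearly all actives have a fitted effect of over 55% in size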; note: potency is the fitted concentration of half-maximal effect
# [11] = molecular target: Aryl hydrocarbon receptor (Homo sapiens) (UniProt P35869); assay: qHTS assay to identify small molecule that activate the aryl hydrocarbon receptor (AhR) signaling pathway (AID 743085); note: nearly all actives have a fitted effect of over 15% in size; note: potency is the fitted concentration of half-maximal effect;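 for activation: HG2L7.5c1 human HepG2 liver cells with stably integrated DRE-driven firefly reporter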
# Sequence of Aryl hydrocarbon receptor (Homo sapiens) (P35869 whole entry, looked up): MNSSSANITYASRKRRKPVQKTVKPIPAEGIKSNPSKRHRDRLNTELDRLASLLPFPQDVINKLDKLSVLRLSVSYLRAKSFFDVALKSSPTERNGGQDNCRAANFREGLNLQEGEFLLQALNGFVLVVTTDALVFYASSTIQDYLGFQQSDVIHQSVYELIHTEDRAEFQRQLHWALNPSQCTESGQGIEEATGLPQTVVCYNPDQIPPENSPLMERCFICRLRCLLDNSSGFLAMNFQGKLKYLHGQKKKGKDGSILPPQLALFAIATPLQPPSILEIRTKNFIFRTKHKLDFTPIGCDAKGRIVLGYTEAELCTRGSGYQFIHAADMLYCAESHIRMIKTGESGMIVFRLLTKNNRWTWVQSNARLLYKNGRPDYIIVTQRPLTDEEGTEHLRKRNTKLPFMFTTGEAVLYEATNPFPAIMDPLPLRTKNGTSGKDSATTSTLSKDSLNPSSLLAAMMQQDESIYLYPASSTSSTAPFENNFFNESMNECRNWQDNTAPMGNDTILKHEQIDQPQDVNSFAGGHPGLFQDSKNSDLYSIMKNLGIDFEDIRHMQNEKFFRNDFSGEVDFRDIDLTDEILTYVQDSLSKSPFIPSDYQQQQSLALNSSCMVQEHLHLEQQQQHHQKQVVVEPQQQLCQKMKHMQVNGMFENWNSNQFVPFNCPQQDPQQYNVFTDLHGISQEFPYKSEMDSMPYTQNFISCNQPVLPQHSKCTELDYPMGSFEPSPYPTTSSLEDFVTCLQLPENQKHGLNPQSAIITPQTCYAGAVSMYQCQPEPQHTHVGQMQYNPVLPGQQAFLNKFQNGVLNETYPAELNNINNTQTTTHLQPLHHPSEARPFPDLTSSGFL
# How it was run: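 Compounds were tested in HepG2 hepatocellular carcinoma cells harbouring a stably integrated luciferase gene under control of 20 DREs. Increased reporter signal after 24 h treatment at 37C was taken as AhR activation.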
# [12] = qHTS assay to identify small molecule that activate the aryl hydrocarbon receptor (AhR) signaling pathway - cell viability counter screen (AID 743086);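 note: HepG2 liver cells carrying the AhR DRE luciferase reporter; nearly all actives have a fitted effect of over 45% in size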
# How it was run: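 HepG2-AhR-luc (HG2L7.5c1) cells, 4000/well, treated 24 h at 37 C with compound; viability measured as CellTiter-Fluor fluorescence after 30 min in the same wells as the luciferase read.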
# [13] = molecular target: Peroxisome proliferator-activated receptor gamma (Homo sapiens) (UniProt P37231); assay: qHTS assay to identify small molecule antagonists of the peroxisome proliferator-activated receptor gamma (PPARg) signaling pathway (AID 743191; calls by dose curve; note: nearly all actives have a fitted effect of over 30% in size; note: potency is the fitted concentration of half-maximal effect)
# Sequence of Peroxisome proliferator-activated receptor gamma (Homo sapiens) (P37231 whole entry, looked up): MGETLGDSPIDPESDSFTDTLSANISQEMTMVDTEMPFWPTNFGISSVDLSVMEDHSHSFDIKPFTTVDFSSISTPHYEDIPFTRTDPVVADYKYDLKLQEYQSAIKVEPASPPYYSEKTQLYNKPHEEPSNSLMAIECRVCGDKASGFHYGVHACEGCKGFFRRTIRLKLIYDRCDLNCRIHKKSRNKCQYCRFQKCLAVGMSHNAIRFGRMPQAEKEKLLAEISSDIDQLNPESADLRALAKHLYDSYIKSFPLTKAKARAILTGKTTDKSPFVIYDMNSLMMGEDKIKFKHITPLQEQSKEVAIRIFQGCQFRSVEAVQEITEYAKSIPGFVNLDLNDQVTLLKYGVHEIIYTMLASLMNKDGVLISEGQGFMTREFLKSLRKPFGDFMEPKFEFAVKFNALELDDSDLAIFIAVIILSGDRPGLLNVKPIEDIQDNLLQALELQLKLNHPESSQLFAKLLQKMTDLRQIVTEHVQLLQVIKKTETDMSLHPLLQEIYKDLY
# How it was run: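 GeneBLAzer PPARg UAS-bla HEK293H cells, 5 h post-plating, exposed to compounds 17 h at 37C. LiveBLAzer B/G FRET substrate added for 1 h at room temperature; beta-lactamase reporter read by fluorescence intensity.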
# [14] = qHTS assay for small molecule agonists of the antioxidant response element (ARE) signaling pathway (AID 743202; active = well fitted activation curve with a large enough effect in the signal ratio in the repeat runs, not every such curve was filed as active; inconclusive = weak or mixed curves, or effect the other way; inactive = no such curve, though single readings can be large or run the other way; the % refers to the signal ratio)
# How it was run: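 HepG2 ARE-bla cells; 16 h treatment at 37 C; FRET-based beta-lactamase fluorescence read after 2 h substrate incubation at room temperature.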
# [15] = qHTS assay for small molecule agonists of the antioxidant response element (ARE) signaling pathway - cell viability counter screen (AID 743203; calls by dose curve; note: nearly all actives have a fitted effect of over 55% in size; note: potency is the fitted concentration of half-maximal effect)
# How it was run: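 Viability counter screen: stably transfected ARE-bla HepG2 line, 16 hrs compound exposure at 37C/5% CO2, ATP-based CellTiter-Glo luminescence measured in the reporter wells.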
# [16] = qHTS assay for small molecule activators of the heat shock response signaling pathway - cell viability counter screen (AID 743209); note: nearly all actives have a fitted effect of over 50% in size; note: potency is the fitted concentration of half-maximal effect
# How it was run: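 Viability of HSE-bla HeLa cells is measured with CellTiter-Glo in the wells already used for the reporter read. Compound exposure lasts 5 h at 37 C, and luminescence is read after 30 min at room temperature.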
# [17] = qHTS assay for small molecule activators of the heat shock response signaling pathway (AID 743210; active = well fitted activation curve with a large enough effect in the signal ratio in the repeat runs, with a control signal flat, not every such curve was filed as active; inconclusive = weak or mixed curves; the % refers to the signal ratio;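 note: HeLa cells with beta-lactamase reporter driven by heat shock elements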)
# How it was run: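 Following overnight attachment, HSE-bla HeLa cells received test compounds for 5 h at 37 C; beta-lactamase activity was then detected via FRET substrate fluorescence.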
# [18] = molecular target: Peroxisome proliferator-activated receptor gamma (Homo sapiens) (UniProt P37231); assay: qHTS assay to identify small molecule agonists of the peroxisome proliferator-activated receptor gamma (PPARg) signaling pathway (AID 743094; active = well fitted activation curve with a large enough effect in the signal ratio in the repeat runs, not every such curve was filed as active; inconclusive = weak or mixed curves, or effect the other way; inactive = no such curve, though single readings can be large or run the other way; the % refers to the signal ratio)
# How it was run: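 Reporter activation was scored by fluorescence of cleaved LiveBLAzer B/G substrate (1 h, room temperature) in PPARg-bla HEK293H cells previously treated 17 h at 37C with DMSO-dissolved compounds.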
# [19] = qHTS assay to identify small molecule antagonists of the peroxisome proliferator-activated receptor gamma (PPARg) signaling pathway - cell viability counter screen (AID 743194); conditions: Potency: co-treated with 50 nM rosiglitazone unless noted; note: nearly all actives have a fitted effect of over 55% in size; note: potency is the fitted concentration of half-maximal effect
# How it was run: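 Cytotoxicity counter screen in PPARg-bla HEK293H cells, same wells as reporter assay. Compounds plus 50 nM rosiglitazone (final) for 17 h at 37 C, then viability read by CellTiter-Glo luminescence.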
Structure (SMILES),Potency [1],Potency [2],Potency [3],Potency [4],Potency [5],Potency [6],Potency [7],Potency [8],Potency [9],Potency (Aromatase (Homo sapiens)),Potency [10],Potency [11],Potency [12],Potency [13],Potency [14],Potency [15],Potency [16],Potency [17],Potency [18],Potency [19]
CNC(=O)CSP(=S)(OC)OC,inactive,inactive,inactive,inactive,inactive,inactive,inactive,inactive,inactive,inactive,inactive,inactive,inactive,inactive,inactive,inactive,inactive,inactive,,
CC1(C)Cc2cccc(O)c2O1,inactive,inactive,inactive,inactive,inactive,inactive,inactive,inactive,inactive,inactive,inactive,inactive,inactive,inactive,inactive,,inactive,inactive,inactive,inactive
CCCCOC(=O)COC(=O)c1ccccc1C(=O)OCCCC,inactive,inactive,inactive,inactive,inactive,inactive,inactive,inactive,inactive,inactive,inactive,inactive,inactive,inactive,inactive,inactive,inactive,inactive,,inactive
CNC(=O)Oc1cccc2c1OC(C)(C)C2,inactive,inactive,inactive,inactive,inactive,inactive,inactive and 24.3 µM (active),inactive,inactive,inactive,inactive,inactive,inactive,inactive,inactive,,inactive,inactive,,inactive
CCOS(=O)(=O)OCC,inactive,inactive,inactive,inactive,inactive,inactive,inactive,inactive,inactive,inactive,inactive,inactive,inactive,inactive,inactive,inactive,inactive,,inactive,inactive
CC(C)=CC1C(C(=O)OCc2cccc(Oc3ccccc3)c2)C1(C)C (stereo not drawn),inactive,inactive,inactive,inactive,inactive,inactive,inactive,inactive,inactive,inactive,inactive,inactive,inactive,,inactive,inactive,inactive,inactive,,inactive
COc1ccc(C=O)cc1OC,inactive,inactive,inactive,inactive,inactive,inactive,inactive and 6.86 µM (active),inactive,inactive,inactive,inactive,inactive,inactive,inactive,inactive,inactive,inactive,inactive,,
CN(C)P(=O)(N(C)C)N(C)C,inactive,inactive,inactive,inactive,inactive,inactive,inactive,inactive,inactive,inactive,inactive,inactive,inactive,inactive,inactive,,inactive,inactive,,
OC(c1ccc(Cl)cc1)(c1cncnc1)c1ccccc1Cl (stereo not drawn),inactive,61.1 µM (active),inactive,54.9 µM [inconclusive] (active),inactive,17.7 µM [activator] (active) and 61.6 µM [inconclusive] (active),9.69 µM (active),inactive,inactive,,inactive,inactive,inactive,54.9 µM (active),,inactive,inactive,inactive,,inactive
CCCCOCC1CO1 (stereo not drawn),inactive,inactive,inactive,inactive,inactive,inactive,inactive,inactive,inactive,inactive,inactive,inactive,inactive,inactive,inactive,inactive,inactive,inactive,,inactive
CCCCCCCCCCCCCl,inactive,inactive,inactive,inactive,inactive,54.2 µM [activator] (active) and inactive,30.2 µM (active) and inactive,inactive,inactive,inactive,inactive,inactive,inactive,inactive,inactive,,inactive,inactive,,inactive
O=C1C(Cl)=C(Cl)C(=O)c2ccccc21,30.7 µM (active) and 5.45 µM (active),3.07 µM (active) and 3.44 µM (active),inactive,,43.8 µM (active) and 54.9 µM (active),,,30.7 µM (active) and 54.5 µM (active),inactive,2.18 µM (active) and 3.86 µM (active),4.34 µM (active) and 27.3 µM (active),17.3 µM (active) and 10.9 µM (active),,,,68.8 µM (active) and 21.7 µM (active),27.6 µM (active) and 12.3 µM (active),,,39 µM (active) and 11 µM (active)
OCCOCCO,inactive,inactive,inactive,inactive,,inactive,inactive,inactive,inactive,inactive,inactive,inactive,inactive,inactive,inactive,inactive,inactive,,,
